Assay outcomes (PubChem BioAssay)
The list is not random: actives were taken first. Their share in the collection is about 12%.
NS1 inh = inhibitors of influenza NS1 protein function; Potency, µM (highest dose often 46.1 µM), inactives show at the top dose activity, positive = more growth; 0.4% of 270,000 active; further: potency means the concentration at half of the fitted maximal effect; actives are rising curves; nearly all actives have a fitted effect of over 50% in size
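Growth recovery, yeast-based: influenza A NS1 expressed in S. cerevisiae causes slow growth, and suppressors are detected by OD600. The parent strain without NS1 is used as positive control.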
Shiga toxin inh = inhibitors of Shiga toxin in Vero cells. Vero cells, Shiga toxin protein synthesis inhibition reporter. inhibition, % at 38.7 µM. 9.2% of 290,000 active; in the data active means inhibition mostly above about 28%, no sharp cut-off; inactive means mostly below about 43%; further: 0% is about no effect
SARS PLP yeast = blocks SARS-CoV papain-like protease in a yeast assay; S. cerevisiae expressing SARS-CoV PLpro, growth rescue; Potency, µM (top dose mostly 32.9 µM), inactives show at the top dose activity, positive = growth rescue, actives largely listed as activators; 0.19% of 330,000 active; further: potency means the concentration at half of the fitted maximal effect; 0% is about no effect; nearly all actives have a fitted effect of over 55% in size
CHX counter = counter-screen hit for Shiga toxin inhibitors, cycloheximide | cell reporter, cycloheximide protein synthesis inhibition counterscreen | 12% of 300,000 active | max response, % | AID 2314; in the data active means max response mostly above about 13%, no sharp cut-off; inactive means mostly below about 14%; further: read at 38.3 µM for the half of the compounds with a filed dose; 0% is about no effect
* marks the source's active call; other numbers are inactive results; ? = inconclusive; . = not tested or not shown; + = active, no number. Unless noted, the call rests on the fitted dose curve.

SMILES	NS1 inh	Shiga toxin inh	SARS PLP yeast	CHX counter
O=P(c1ccccc1)(c1ccccc1)c1cc(S(=O)(=O)O)ccc1O	2%	15	-1%	-3
COc1cc(/C=N/NC(=O)Cc2ccccc2)cc([N+](=O)[O-])c1O	12%	-11	3%	-2
C/C(=N\NC(=O)c1cc2c(s1)CCC(C)C2)c1ccncc1 (stereo not given)	-3%	17	-28%	7
COC(C(=O)N1CCC(CCC(=O)Nc2ccccc2)CC1)c1ccccc1 (stereo not given)	-16%	48*	6%	37*
CCn1c(=O)c2ccccc2n(CC(=O)NC2CCCCC2)c1=O	10%	-2	0%	-4
CCOCCCNC(=O)/C=C1\Sc2ccccc2N(Cc2ccccc2F)C1=O	.	131*	2%	32*
CSCC(=O)N1CCC(Oc2cccc(C(=O)NCc3ccccn3)c2)CC1	-7%	-9	-3%	-2
CC(OC(=O)CSc1ccc([N+](=O)[O-])cc1)C(=O)NC1CC1 (stereo not given)	.	.	1%	.
Cc1cccc(NC(=O)Nc2ccc(Br)cc2)n1	-8%	59*	1%	29*
COc1ccccc1NC(=O)C(=O)c1cn(CC(=O)N2CCOCC2)c2ccccc12	1%	35*	0%	12*
CCCn1nnc(NC(=O)c2cccc(Cl)c2)n1	-3%	128	3%	35
O=C(O)/C(=C\c1ccc(Br)cc1)c1ccc(S(=O)(=O)N2CCCCC2)s1	0%	-13	23%	-7
COc1ccc(C(=O)Nc2ccnn2C2CCN(C(=O)c3cnsn3)CC2)cc1	-12%	54	0%	20*
Cc1ccc(C(=O)c2coc3c2C(=O)C(=O)c2ccccc2-3)cc1	-16%	42*	-40%	32*
Cc1cccc(NC(=O)Cc2c(F)cccc2Cl)n1	-10%	112*	-4%	28*
CCOc1ccc(C(C)=O)cc1NC(=O)/C=C\C(=O)O	9%	-2	-1%	-2
S=C(NCc1ccco1)Nc1ccc(Cl)cc1	-8%	16	?	15*
Clc1cccc(/C=N\Nc2nccs2)c1	?	65	?	20*
Cc1ncoc1C(=O)Nc1ccc(Oc2ccccc2)cc1	-34%	153*	-32%	54*
O=S(=O)(Nc1cccc2ncccc12)c1cccs1	-74%	6	-20%	29*
Fc1ccccc1Cn1nnc(-c2ccc3c(c2)OCO3)n1	-84%	88*	-8%	43*
O=C(NC1CCCCCC1)c1cccc(COCC(F)(F)F)c1	0%	+	-2%	22*
CC(C)(C)SCCNC(=O)/C=C/c1ccccc1	1%	104*	-1%	46*
CC(C)/C=C1\CCc2c([nH]c3ccccc23)C1=O	-8%	45*	-2%	32*
O=C(CCSc1ccc(Cl)cc1)NC1CCCC1	2%	-2	-2%	-1
SMILES	NS1 inh	Shiga toxin inh	SARS PLP yeast	CHX counter
N#C/C(=N\Nc1cccc(Cl)c1)C(=O)c1ccccc1	-145%	23	-37%	13
Cn1nnc(NC(=S)NC(=O)c2ccco2)n1	19%	7	1%	8
CCN(CC)S(=O)(=O)c1ccc(N2CCOCC2)c(NC(=O)CCC2CCCCC2)c1	14%	1	-18%	15
CC(C)(C)NC(=O)C(c1ccc(Cl)cc1)N(Cc1ccco1)C(=O)CCl (stereo not given)	-2%	-4	-4%	-1
Cc1nn(-c2ccccc2)c(N2CCCC2)c1/C=N/NC(=S)Nc1ccccc1F	26%	98*	-2%	72*
Cc1cc(C)c(-c2nc3ccccc3s2)[nH]1	-11%	96*	-8%	32*
Cc1ccc(Nc2nc(=O)c3cccnc3s2)cc1	-62%	72*	-2%	26*
CCCCCn1c(=O)c(C(=O)Nc2ccccc2S(N)(=O)=O)c(O)c2ccccc21	3%	84*	0%	17*
Cc1ccc(CSCc2ccc(C(=O)NCCCN3CCOCC3)o2)cc1	.	9	6%	16*
Cc1cc(C)cc(Nc2nc3ccc(C)cc3n3cnnc23)c1	1%	-4	0%	-3
COc1cc(C2Nc3ccccc3C(=O)N2c2ccccc2)c(Br)cc1OCC(=O)O (stereo not given)	9%	24*	19%	12
CN(C)/C=N/C(=S)Nc1ccccc1F	-32%	90	2%	28*
O=[N+]([O-])c1ccccc1OCCCn1cnc2ccccc21	-2%	54*	-3%	34*
O=C(CSc1ccc(-c2cccc([N+](=O)[O-])c2)nn1)N1CCCCCC1	.	33	2%	19*
CCOc1ccc(OCc2ccc(C(=O)NCc3cccnc3)o2)cc1	10%	-4	-1%	14
COc1ccccc1N1CCN(C2=Nc3cccc4cccc2c34)CC1	.	69	2%	34*
O=C(N/N=C/c1ccncc1)c1sc2ccccc2c1Cl	-40%	18	-10%	13
O=C(Cc1ccc(F)cc1)Nc1c2c(nn1-c1cccc(Cl)c1)CS(=O)C2 (stereo not given)	3%	7	-3%	-2
c1ccc2c(c1)ccc1nnc(-c3ccc4c(c3)OCO4)n12	-5%	+	2%	12*
NS(=O)(=O)c1ccc(CCNC(=O)C(=O)NCC2OCCN2S(=O)(=O)c2cc(F)ccc2F)cc1 (stereo not given)	14%	12	0%	1
O=S(=O)(c1ccc(-c2csc(-c3cccnc3)n2)cc1)N1CCCC1	-83%	2	-16%	-2
Cc1cccc(-c2nc(C#N)c(N3CCCCC3)o2)c1	-3%	37*	1%	27*
O=C(/C=C\Nc1ccc(Br)cc1)c1cccnc1	9%	76*	-2%	57*
Cc1noc(C)c1C(=O)OCC(=O)Nc1ccccc1Oc1ccccc1	-6%	24	-18%	-1
Cc1ccc(NC(=O)Nc2cccc(F)c2)nc1	3%	21	-5%	26*
SMILES	NS1 inh	Shiga toxin inh	SARS PLP yeast	CHX counter
Cc1cc(C(=O)OCC(=O)Nc2ccc(S(N)(=O)=O)cc2)c2ccccc2n1	.	-9	1%	9
O=C(N=C1c2ccccc2CN1c1ccccc1)c1cccc([N+](=O)[O-])c1	-28%	35	-20%	18*
Cc1ccc(N2CCN(C(=O)c3cc(-c4ccc(F)cc4)[nH]c3C)CC2C)cc1 (stereo not given)	-34%	20	-11%	-3
CC(C)NC(=O)c1ccc2c(c1)N(Cc1ccccc1)C(=O)C(C)(C)O2	11%	-8	-6%	1
Cc1c(OC(C)C(=O)NCCCN2CCOCC2)ccc2c3c(c(=O)oc12)CCCC3 (stereo not given)	-10%	9	-1%	6
CS[C@@H](CC(=O)O)C(=O)O	-2%	.	.	.
N#Cc1ccccc1CCN1C(=O)c2ccccc2C1=O	3%	.	-2%	41*
Cc1cccc(CCNCc2c(C(=O)O)c(C)n(-c3ccccc3)c2C)c1	6%	1	1%	-1
CCOc1ccccc1N1CCN(CC(=O)N(CC(C)C)c2c(N)n(CC(C)C)c(=O)[nH]c2=O)CC1	.	-8	-1%	6
Cn1c(N)c(C(=O)COC(=O)CNC(=O)c2ccccc2F)c(=O)n(C)c1=O	.	.	-3%	.
Cc1ccc(COc2ccc(-c3nnco3)cc2)cc1	-59%	67*	-2%	40*
NC(N)=NS(=O)(=O)c1ccc(NC(=S)NC(=O)c2ccc3c(c2)OCO3)cc1	.	9	2%	6
CCCCC(=O)N1CCN(c2nc3ccc(Cl)cc3s2)CC1	-27%	43*	-5%	45*
Cc1sc(N/N=C/c2ccco2)nc1-c1ccccc1	14%	91*	1%	27*
COc1ccc(C(=O)Nc2ccnn2C2CCN(C(=O)c3cc(C)on3)CC2)cc1	-6%	22	-5%	16
